Results taken from PMC5540273 (PLoS ONE, 2017).

Columns and labels:
Details in all cases: concentration: 1 μM, replicates: in singlicate; n = 1
HIPK3 = test system: HIPK3
HIPK4 = test system: HIPK4
HPK1 = test system: HPK1
HUNK = test system: HUNK
ICK = test system: ICK
IGF1R = test system: IGF1R
IKK-alpha = test system: T1, IKK-alpha
T1 construct: gene CHUK

IKK-beta = test system: T2, IKK-beta
T2 construct: gene IKBKB

IKK-epsilon = test system: T3, IKK-epsilon
T3 construct: gene IKBKE

INSRR = test system: INSRR
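Further: KINOMEscan kinase panel screen.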

Row | Structure (SMILES) | %Inh (HIPK3) | %Inh (HIPK4) | %Inh (HPK1) | %Inh (HUNK) | %Inh (ICK) | %Inh (IGF1R) | %Inh (IKK-alpha) | %Inh (IKK-beta) | %Inh (IKK-epsilon) | %Inh (INSRR)
1 | COc1ccc(-c2coc3ccc(-c4nnc(SCc5cccc(C#N)c5)o4)cc23)cc1 | 20% | 0% | 0% | 0% | 17% | 0% | 19% | 7% | 0% | 0%
2 | COc1cc(Nc2nccc(N3CCC(NC(=O)C4COc5ccccc5O4)C3)n2)cc(OC)c1OC (centres unmarked) [GSK1379761] | 0% | 0% | 51% | 30% | 0% | 0% | 21% | 0% | 0% | 0%
3 | Nc1nc(N)c2nc(-c3ccccc3)[nH]c2n1 [SKF-12778] | 10% | 13% | 57% | 11% | 15% | 15% | 4% | 17% | 12% | 12%
4 | Cc1ccc(Oc2ccc(Nc3ncnc4cc[nH]c34)cc2C)cn1 | 24% | 0% | 0% | 4% | 33% | 0% | 0% | 8% | 50% | 0%
5 | CN(C)c1cc(-c2ccc3c(N)n[nH]c3c2)nc(N)n1 [GSK2219329] | 17% | 0% | 26% | 2% | 4% | 14% | 0% | 0% | 40% | 0%
6 | CCc1ccc(-c2ccc3c(c2)-c2nn(C)cc2S(=O)(=O)N3C)cc1 | 0% | 0% | 18% | 47% | 0% | 0% | 0% | 1% | 0% | 0%
7 | CCCNC(=O)Nc1ccc(Oc2ncnc3ccn(C)c23)cc1 | 14% | 19% | 0% | 0% | 17% | 0% | 1% | 0% | 0% | 0%
8 | Cc1ccc(-c2ccc3c(ccc4sc5c(c43)NC[C@@H](C)N=C5N(C)C)n2)cn1 | 0% | 9% | 8% | 5% | 0% | 0% | 11% | 0% | 0% | 0%
9 | COc1cc2ncn(-c3cc(OCCCc4ccccc4)c(C(N)=O)s3)c2cc1OC [GSK205189] | 0% | 60% | 28% | 0% | 0% | 13% | 0% | 0% | 14% | 3%
10 | CCC(=O)c1c(-c2ccccc2)c2cc(Cl)ccc2c(=O)n1Cc1cc(S(C)(=O)=O)n(CCC(C)(C)O)n1 | 0% | 3% | 17% | 0% | 0% | 4% | 0% | 3% | 30% | 10%
11 | COc1cc(Nc2ccnc3ccc(C(F)(F)F)cc23)cc(OC)c1OC [GW577382] | 18% | 0% | 31% | 30% | 0% | 0% | 21% | 3% | 0% | 4%
12 | CCn1c(-c2nonc2N)nc2ccccc21 [SB-693162/GW549034] | 62% | 1% | 7% | 36% | 64% | 0% | 23% | 49% | 29% | 48%
13 | CCS(=O)c1ccc(-c2coc3ccc(-c4nnc(C)o4)cc23)cc1 (centres unmarked) | 21% | 0% | 11% | 0% | 10% | 0% | 10% | 6% | 0% | 0%
14 | O=C(Nc1n[nH]c2nc(-c3ccccc3)c(Br)cc12)C1CC1 [SB-708998] | 0% | 6% | 20% | 0% | 0% | 1% | 0% | 5% | 2% | 9%
15 | Cc1cccc(-c2nc(Nc3ccc4c(cnn4C)c3)c3ccccc3n2)n1 [GW876731] | 0% | 14% | 0% | 35% | 10% | 0% | 1% | 13% | 21% | 15%
16 | COc1cc(Nc2nccc(N3CCC(NC(=O)C(C)c4ccc(Cl)cc4)C3)n2)cc(OC)c1OC (centres unmarked) [GSK1379757] | 0% | 0% | 37% | 16% | 0% | 13% | 0% | 0% | 23% | 0%
17 | COC(=O)c1c(-c2ccccc2)c2cc(Br)ccc2c(=O)n1Cc1ccc(S(C)(=O)=O)cc1 | 10% | 5% | 0% | 27% | 50% | 9% | 9% | 6% | 15% | 1%
18 | O=C(Nc1n[nH]c2cc(-c3ccccc3F)ccc12)C1CC1 [SB-733371] | 3% | 0% | 8% | 0% | 32% | 0% | 0% | 0% | 0% | 9%

Row | Structure (SMILES) | %Inh (HIPK3) | %Inh (HIPK4) | %Inh (HPK1) | %Inh (HUNK) | %Inh (ICK) | %Inh (IGF1R) | %Inh (IKK-alpha) | %Inh (IKK-beta) | %Inh (IKK-epsilon) | %Inh (INSRR)
19 | CCC(=O)c1c(-c2ccccc2)c2cc(Cl)ccc2c(=O)n1Cc1cc(S(C)(=O)=O)n(CC(N)=O)n1 | 0% | 0% | 0% | 0% | 0% | 0% | 0% | 0% | 0% | 0%
20 | Cc1cc(Nc2nc(-c3cccc(C)n3)nc3ccccc23)ccn1 [GW872411] | 0% | 0% | 0% | 28% | 0% | 0% | 0% | 0% | 0% | 0%
21 | FC(F)(F)c1ccc(-c2ncn(CCCN3CCOCC3)c2-c2ccncc2)cc1 [SB-217780] | 7% | 0% | 1% | 0% | 64% | 0% | 1% | 0% | 8% | 0%
22 | CCC(=O)c1c(-c2ccccc2)c2cc(Cl)ccc2c(=O)n1Cc1cc(S(C)(=O)=O)n(CC(F)F)n1 | 0% | 0% | 0% | 3% | 0% | 10% | 0% | 0% | 0% | 0%
23 | COc1ccc(-c2cc3c(C)nc(N)nc3n([C@H]3CC[C@H](O)CC3)c2=O)cn1 | 0% | 0% | 0% | 0% | 0% | 0% | 0% | 0% | 0% | 0%
24 | Cc1nnc(-c2ccc3ncn(-c4ccc(S(C)=O)cc4)c3c2)o1 (centres unmarked) | 13% | 6% | 0% | 0% | 0% | 0% | 25% | 7% | 0% | 0%
25 | CCC(=O)c1c(-c2ccccc2)c2cc(Cl)ccc2c(=O)n1Cc1ccc(C(=O)O)cc1 | 0% | 0% | 0% | 0% | 0% | 0% | 0% | 0% | 0% | 0%
26 | CCCC(=O)Nc1n[nH]c2ncc(-c3cccc4ccccc34)cc12 [SB-642057] | 11% | 26% | 31% | 30% | 45% | 16% | 9% | 30% | 27% | 0%
27 | CC(C)(C)c1ccc(C(=O)Nc2cn3cc(-c4ccccc4)ccc3n2)cc1 | 20% | 0% | 0% | 9% | 0% | 0% | 5% | 6% | 0% | 0%
28 | Cn1c(=O)c(F)c(Nc2ccc(I)cc2F)c2c(=O)n(OC[C@H](O)CO)cnc21 | 0% | 81% | 0% | 0% | 0% | 0% | 0% | 0% | 0% | 0%
29 | Nc1ncnc2c1ncn2-c1cccc2ccccc12 [SKF-97184] | 0% | 7% | 2% | 45% | 0% | 0% | 16% | 3% | 0% | 0%
30 | COc1cc(OC)cc(-c2cc3cnc(N)nc3nc2NC(=O)NC(C)(C)C)c1 | 0% | 0% | 0% | 0% | 0% | 0% | 7% | 9% | 7% | 0%
31 | CN1C(=O)C(Nc2cc(Cl)c(O)c(Cl)c2)=C(c2ccc(Cl)cc2)C1=O [SB-404321] | 0% | 0% | 12% | 0% | 6% | 0% | 0% | 0% | 0% | 0%
32 | Nc1nc(-c2ccccc2F)c(-c2ccnc3ccccc23)s1 [GW560459] | 3% | 0% | 7% | 12% | 0% | 20% | 28% | 9% | 18% | 0%
33 | Cl.NS(=O)(=O)c1cccc(Nc2cc(-c3ccc(F)cc3)n[nH]2)c1 [GW824645] | 18% | 18% | 0% | 58% | 12% | 0% | 1% | 9% | 8% | 0%
34 | O=c1cc(N2CCOCC2)nc2n(Cc3ccc(F)c(Cl)c3)ccn12 [GSK2297099] | 23% | 0% | 25% | 0% | 16% | 0% | 3% | 17% | 0% | 0%
35 | COc1ccc(-c2cc3c(C)nc(N)nc3n([C@H]3CC[C@H](OCCO)CC3)c2=O)cn1 | 5% | 0% | 0% | 0% | 0% | 0% | 0% | 0% | 0% | 0%
